system: Plasmodium falciparum; assay: GSK_TCMDC: Inhibition of Plasmodium falciparum Dd2 in whole red blood cells, using parasite LDH activity as an index of growth. Test compounds present at 2uM; type: functional

SMILES | Inhibition [%]
COc1cc(NCC(O)CNc2cc(Cl)nc3ccccc23)nc2ccccc12 (stereo unspecified) | 99
Nc1nc2c(ncn2OC[C@H]2COP(=O)([O-])CO2)c(=O)[nH]1.[Na+] | 32
COc1cc(C(C)C)ccc1C1CCN(CCCCNC(=O)c2ccc(NC(=O)c3ccc(Cl)cc3)cc2)CC1.O=C(O)/C=C/C(=O)O | 99
COc1ccc(CN2CCC(CNCc3cccc(-c4ccccc4)c3)CC2)cc1.O=C(O)C(F)(F)F | 92
O=C(O)C(F)(F)F.c1cc(-c2ccc(CN3CCN(c4ccncc4)CC3)cc2)cc(-c2nc3ccccc3[nH]2)c1 | 100
CCc1cn2c3c(cc(C(=O)N[C@@H](Cc4ccccc4)[C@H](O)CNCc4ccccc4)cc13)N(C)S(=O)(=O)CC2.O=CO | 99

Reference: ChEMBL document CHEMBL1157539, “Thousands of chemical starting points for antimalarial lead identification” (Nature, 2010)
